Data from PubChem BioAssay.
Active and inactive are the calls of the source. Unless noted, no rule for the calls is given here.

Key:
[1] = liver-stage malaria parasite load reduction – cell-based, known kinase inhibitor set, luminescence, hepatoma host viability (AID 624392); details: Plasmodium liver stage in hepatoma cells, luciferase luminescence, concentration not given here; liver cell % of control: measured here: host liver cell viability; parasite % of control: stronger effect = lower value;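 also: infected cells incubated roughly two days before readout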
[2] = altered dexamethasone sensitivity, NF-kB reporter, cell-based, luciferase, IL-1B stimulus (AID 624486); details: IL-1B + dexamethasone, luminescence; percent of negative control (+Dex): actives lie on both sides, concentration not given here; z-score: measured here: IL-1B alone, no Dex;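 as to percent of negative control (+Dex): 100% = mean signal of vehicle control wells on the plate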
[3] = C. elegans survival during P. aeruginosa infection – whole organism (AID 651566);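 also: tested at 14 µM; sign flipped so higher z means a lower ratio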; details: C. elegans killed by P. aeruginosa, survival ratio
[4] = pro-inflammatory signaling induction in mouse macrophages – cell-based, murine, luminescence (AID 652131); details: murine macrophage pro-inflammatory reporter, stronger effect = higher value
[5] = target: Cellular tumor antigen p53 (Homo sapiens) (UniProt P04637); assay: GFP-p53 level modulators in HPV16+ cells – imaging, known kinase inhibitor set, EGFP/DsRed ratio (AID 1053116); details: GFP-p53 stability, stronger effect = higher value; EGFP object count: measured here: GFP-p53 positive objects count;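 also: cells exposed to compounds for 24 h at 37 °C before reading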
Chain of Cellular tumor antigen p53 (Homo sapiens) (P04637 whole entry, looked up): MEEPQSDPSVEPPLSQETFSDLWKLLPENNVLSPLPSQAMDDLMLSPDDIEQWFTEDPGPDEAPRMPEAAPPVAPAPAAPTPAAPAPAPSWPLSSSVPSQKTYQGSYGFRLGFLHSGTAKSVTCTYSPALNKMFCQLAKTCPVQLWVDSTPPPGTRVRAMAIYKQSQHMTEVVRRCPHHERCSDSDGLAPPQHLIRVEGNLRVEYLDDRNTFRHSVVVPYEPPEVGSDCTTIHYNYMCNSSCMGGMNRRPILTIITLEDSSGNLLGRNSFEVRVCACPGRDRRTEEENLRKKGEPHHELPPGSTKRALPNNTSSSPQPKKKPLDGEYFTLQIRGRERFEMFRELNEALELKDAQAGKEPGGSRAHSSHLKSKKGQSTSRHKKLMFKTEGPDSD

[6] = inducers of IRF3 signaling, differentiated THP-1 – cell-based, PMA-stimulated THP-1, luminescence (AID 1053176); details: PMA-differentiated THP-1, IRF3 reporter luminescence; stronger effect = higher value
[7] = MELAS cybrid and Rieske KO viability enhancers – cell-based, MELAS cybrids, Rieske KO mouse fibroblasts, CellTiter-Glo, primary screen (AID 1508586;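 active = mean z-score across replicates of 1.96 or higher in either the MELAS or the Rieske mutant cell line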;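 also: z relative to plate mean and SD of compound and empty wells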); details: low glucose
[8] = MELAS cybrid survival, CellTiter-Glo 48 h, stronger effect = higher value
[9] = Rieske KO mouse fibroblast survival, CellTiter-Glo 72 h

SMILES	liver cell % of control [1] [%]	parasite % of control [1]	percent of negative control (+Dex) [2]	z-score [2]	z-score [3]	z-score [4]	EGFP object count [5]	EGFP/DsRed ratio [5]	fraction signal [6]	z-score [7, 8]	z-score [7, 9]
COc1cc(Nc2nccc(Nc3ccc4c(C)[nH]nc4c3)n2)cc(OC)c1OC	142	247% (inactive)	68% (inactive)	-1.93	-0.535 (inactive)	2.91 (inactive)	2	0.0182 (inactive)	-0.01 (inactive)	-0.786	5.33
NS(=O)(=O)c1cccc(-c2ccc3c(NC(=O)C4CC4)n[nH]c3c2)c1	97.5	241% (inactive)	90.5% (inactive)	0.225	-0.22 (inactive)	-0.069 (inactive)	4	0.0329 (inactive)	-0.0015 (inactive)	-0.0262 (inactive)	-0.475
CCS(=O)(=O)c1ccc(OC)c(Nc2ncc(-c3cccc(OC)c3)o2)c1	161	16.6% (inactive)	78.5% (inactive)	-0.275	0.285 (inactive)	-0.544 (inactive)	4.5	0.129 (inactive)	0.002 (inactive)	1.48 (inactive)	-0.42
NS(=O)(=O)c1ccc(N=Nc2c(O)[nH]c3ccc(C(=O)NCc4ccncc4)cc23)cc1	77.7	86.4% (inactive)	95% (inactive)	-0.595	-0.105 (inactive)	0.051 (inactive)	8	0.126 (inactive)	-0.001 (inactive)	-0.207 (inactive)	-0.126
Cc1nc(-c2ccccc2)n2nc(NCCCN3CCOCC3)ncc12	97.3	149% (inactive)	102% (inactive)	1.35	-0.095 (inactive)	-1.16 (inactive)	4.5	0.201 (inactive)	-0.0105 (inactive)	-0.231 (inactive)	-0.21
Fc1cccc(COc2ccc(Nc3ncnc4sc(-c5ccco5)cc34)cc2Cl)c1	85.8	129% (inactive)	89% (inactive)	-0.11	0.87 (inactive)	-0.392 (inactive)	4.5	0.122 (inactive)	-0.0105 (inactive)	-0.906 (inactive)	-0.52
O=C1NC(=O)C(c2ccccc2Cl)=C1Nc1cccc(O)c1	91.7	148% (inactive)	88% (inactive)	-0.19	-0.34 (inactive)	0.132 (inactive)	5.5	0.0989 (inactive)	-0.003 (inactive)	-0.289 (inactive)	-0.424
Cc1nnc(-c2ccc(C)c(-c3ccc(C(=O)NCc4ccc(Cl)cc4)cc3)c2)o1	161	31.3% (inactive)	106% (inactive)	1.07	0.9 (inactive)	-0.451 (inactive)	2	0.079 (inactive)	-0.0105 (inactive)	-0.978 (inactive)	-0.533
CN1CCC(n2cnc(-c3ccc(F)cc3)c2-c2ccnc(Nc3ccccc3)n2)CC1	67.1	74.5% (inactive)	101% (inactive)	-0.08	0.955 (inactive)	0.813 (inactive)	3	0.0706 (inactive)	0.005 (inactive)	-0.528 (inactive)	-0.322
COC(=O)Nc1nc2ccc(Oc3ccc(NC(=O)Nc4ccccc4)cc3)cc2[nH]1	96.2	260% (inactive)	112% (inactive)	1.13	0.065 (inactive)	0.608 (inactive)	17.5	0.664 (inactive)	-0.0025 (inactive)	-0.73 (inactive)	-0.00674
COC(=O)Nc1nc2ccc(Oc3ccc(NC(=O)Nc4cc(C(F)(F)F)ccc4F)cc3)cc2s1	100	360% (inactive)	120% (inactive)	-1.24	-0.21 (inactive)	-0.073 (inactive)	18.5	0.414 (inactive)	0 (inactive)	-0.628 (inactive)	-0.719
COc1ccc(-c2cc(C3CNNC3c3ccccn3)ccn2)cc1 (stereo not given)	171	92.3% (inactive)	104% (inactive)	1.42	-0.77 (inactive)	2.73 (inactive)	3.5	0.0398 (inactive)	-0.0055 (inactive)	-0.36 (inactive)	-0.107
Fc1ccc(-c2nn3ncccc3c2-c2ccnc(Nc3ccc4c(c3)OCCO4)n2)cc1	90.5	13.9% (inactive)	100% (inactive)	-1.27	-0.41 (inactive)	-0.769 (inactive)	3	0.08 (inactive)	-0.003 (inactive)	-0.754 (inactive)	-0.424
COc1ccc(-c2ccc3c(NC(=O)C4CC4)n[nH]c3n2)cc1	119	77.2% (inactive)	130% (inactive)	2.11	0.15 (inactive)	2.53 (inactive)	6	0.0694 (inactive)	0.0035 (inactive)	1.36 (inactive)	0.0157
NS(=O)(=O)c1cccc(N=Cc2c(O)[nH]c3ccccc23)c1	80.7	106% (inactive)	89.5% (inactive)	0.485	-1.3 (inactive)	1.25 (inactive)	7	0.162 (inactive)	-0.0005 (inactive)	1.07 (inactive)	-0.155
